Test results as given in PubChem BioAssay (NCI).
This is part of a sample that, as a whole, favours compounds with a hit. Of some 79,000 tested, about 15% had one in any assay. Activity calls are given as the source filed them. Rule as the data show it: active = growth inhibition above about 70%; inactive = the rest.

assay: NCI Yeast Anticancer Drug Screen. Data for the rad18 strain (AID 177); conditions: S. cerevisiae rad18 mutant growth inhibition; at 33.0 µM; hits give high values
Procedure, shortened: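 Inhibition values reflect reduced yeast growth compared with vehicle-treated controls, using a strain engineered with a DNA damage repair defect.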

| SMILES | growth inhibition |
| --- | --- |
| CCOP(=O)(OCC)C(Cc1ccccc1)N=C(c1ccccc1)c1ccccc1 (stereo not drawn) | 87% (active) |
| CCc1ncnc2cc(OCC3CO3)c(OC)cc12 (stereo not drawn) | 91% (active) |
| CCOC(=O)[C@H]1Nc2ccccc2C2c3ccccc3CC21 (stereo partly drawn) | 64% (inactive) |
| O=CNc1ccc2c(c1)C(=O)c1ccccc1-2 | 52% (inactive) |
| CCOc1ccc2c(c1)c(CC(=O)O)cn2C | 57% (inactive) |
| OC1CSCCCSCCSCCCSC1 | -49% (inactive) |
| N#Cc1c(N)[nH]c2ccc(Sc3ccccc3)cc12 | 95% (active) |
| Cc1ccc(-c2ccc(Nc3c4ccccc4nc4ccccc34)cc2)cn1 | 89% (active) |
| c1ccc2c(c1)NC(NC1Nc3ccccc3N1)N2 | 49% (inactive) |
| OC(COc1cccc2ccccc12)CN1CCOCC1 (stereo not drawn) | 64% (inactive) |
| CCC/C(Cl)=N\OC(=O)Nc1ccc(Br)cc1 | 97% (active) |
| COc1ccc(/C=C2\SC(=S)N(/C=C/c3nc4ccccc4[nH]c3=O)C2=O)cc1OC | 67% (inactive) |
| O=C(NNc1ccnc2cc(Cl)ccc12)/C(=C\c1ccccc1Cl)NC(=O)c1ccccc1 | 64% (inactive) |
| CSC1=NNC(SC)=NN1 | 93% (active) |
| Cc1c(C2=C(Br)C(=O)N(C)C2=O)c(=O)n(C)c(=O)n1C | 88% (active) |
| NCCNc1ccc(NCCN)c2c1C(=O)c1c(O)ccc(O)c1C2=O | 85% (active) |
| Cn1c(=O)c(-c2ccccc2)c(N=[N+]=[N-])c2ccccc21 | 93% (active) |
| CCCCCCCCCCCCCCCCCCOCC(O)COP(=O)(O)OCC1OC(n2cc(F)c(=O)[nH]c2=O)CC1O (stereo not drawn) | 97% (active) |
| CCS(=O)(=O)c1ccc(/C=C/C=N/NC(=S)NCC(C)C)cc1 | 5% (inactive) |
| CCC(=O)Oc1c(Cl)cc(Cl)c2ccccc12 | 5% (inactive) |

| SMILES | growth inhibition |
| --- | --- |
| COc1cc2c3c(cccc3c1)C(=O)N(CCN(C)C)C2=O | -15% (inactive) |
| CN(C)c1ccc(C(C#N)=C(C#N)C#N)cc1 | 6% (inactive) |
| O=C(CCCN1CCC2(CC1)CC(=O)N(N1CCCCCC1)C2=O)c1ccc(F)cc1 | 66% (inactive) |
| O=C1C2C(C(=O)N1c1ccc(OCc3ccccc3)cc1)C1c3ccccc3C2C2CCCCN21 (stereo not drawn) | 24% (inactive) |
| CCN(CC)CCC(=O)c1ccc(Oc2ccc(F)cc2)cc1 | 52% (inactive) |
| O=Nc1c(NO)ccc2nn(-c3ccccc3)nc12 | 97% (active) |
| CC(=O)SCCC[Si](C)(C)CCCSC(C)=O | 19% (inactive) |
| O=C(O)C1CCCCC1c1c2ccc(=O)c(O)c-2oc2c(O)c(O)ccc12 (stereo not drawn) | 20% (inactive) |
| Cc1ccc(NN(NC(=O)OC(C)C)C(=O)OC(C)C)cc1 | 12% (inactive) |
| O=C1c2ccccc2C(=O)c2cc(CBr)ccc21 | 78% (active) |
| Cc1c(C(Cc2ccccc2N(C)C(=O)/C=C\C(=O)O)c2c[nH]c3ccccc23)c2ccccc2n1C (stereo not drawn) | 0% (inactive) |
| CC(C)/C(Cl)=N\OC(=O)Nc1ccc(F)cc1 | 5% (inactive) |
| O=C1OC(=O)C2CCCC3CCCC1C32 (stereo not drawn) | 94% (active) |
| CCOC(=O)C(NC(=O)c1ccccc1)(N1CCN(c2cc3c(cc2F)c(=O)c(C(=O)O)cn3C2CC2)CC1)C(F)(F)F (stereo not drawn) | 2% (inactive) |
| COc1ccc(NC(=S)N/N=C(\c2ccccc2)c2ccccn2)cc1 | 51% (inactive) |
| C=CCC1=C(C)C(OC(=O)/C=C/c2ccccc2)CC1=O (stereo not drawn) | 5% (inactive) |
| NNc1c(F)c(F)cc(F)c1F | -20% (inactive) |
| COP(=O)(OC)/C(=C\C1=CN(C(c2ccccc2)(c2ccccc2)c2ccccc2)CN1)NC=O | 40% (inactive) |
| COC(=O)c1cc(-c2ccc(C)cc2)[nH]c(=O)c1C#N | -11% (inactive) |

same assay, conditions: S. cerevisiae rad18 mutant growth inhibition; at 100.0 µM; hits give high values

| SMILES | growth inhibition |
| --- | --- |
| CCOP(=O)(OCC)C(Cc1ccccc1)N=C(c1ccccc1)c1ccccc1 (stereo not drawn) | 98% (active) |
| CCc1ncnc2cc(OCC3CO3)c(OC)cc12 (stereo not drawn) | 93% (active) |
| CCOC(=O)[C@H]1Nc2ccccc2C2c3ccccc3CC21 (stereo partly drawn) | 74% (active) |
| O=CNc1ccc2c(c1)C(=O)c1ccccc1-2 | 94% (active) |
| CCOc1ccc2c(c1)c(CC(=O)O)cn2C | 87% (active) |
| OC1CSCCCSCCSCCCSC1 | -75% (inactive) |
| N#Cc1c(N)[nH]c2ccc(Sc3ccccc3)cc12 | 96% (active) |
| Cc1ccc(-c2ccc(Nc3c4ccccc4nc4ccccc34)cc2)cn1 | 86% (active) |
| c1ccc2c(c1)NC(NC1Nc3ccccc3N1)N2 | 64% (inactive) |
| OC(COc1cccc2ccccc12)CN1CCOCC1 (stereo not drawn) | 51% (inactive) |
| CCC/C(Cl)=N\OC(=O)Nc1ccc(Br)cc1 | 98% (active) |
| COc1ccc(/C=C2\SC(=S)N(/C=C/c3nc4ccccc4[nH]c3=O)C2=O)cc1OC | 85% (active) |
| O=C(NNc1ccnc2cc(Cl)ccc12)/C(=C\c1ccccc1Cl)NC(=O)c1ccccc1 | 67% (inactive) |
| CSC1=NNC(SC)=NN1 | 98% (active) |
| Cc1c(C2=C(Br)C(=O)N(C)C2=O)c(=O)n(C)c(=O)n1C | 96% (active) |
| NCCNc1ccc(NCCN)c2c1C(=O)c1c(O)ccc(O)c1C2=O | 61% (inactive) |
| Cn1c(=O)c(-c2ccccc2)c(N=[N+]=[N-])c2ccccc21 | 85% (active) |
| CCCCCCCCCCCCCCCCCCOCC(O)COP(=O)(O)OCC1OC(n2cc(F)c(=O)[nH]c2=O)CC1O (stereo not drawn) | 98% (active) |
| CCS(=O)(=O)c1ccc(/C=C/C=N/NC(=S)NCC(C)C)cc1 | 9% (inactive) |
| CCC(=O)Oc1c(Cl)cc(Cl)c2ccccc12 | 73% (active) |

| SMILES | growth inhibition |
| --- | --- |
| COc1cc2c3c(cccc3c1)C(=O)N(CCN(C)C)C2=O | -27% (inactive) |
| CN(C)c1ccc(C(C#N)=C(C#N)C#N)cc1 | 39% (inactive) |
| O=C(CCCN1CCC2(CC1)CC(=O)N(N1CCCCCC1)C2=O)c1ccc(F)cc1 | 65% (inactive) |
| O=C1C2C(C(=O)N1c1ccc(OCc3ccccc3)cc1)C1c3ccccc3C2C2CCCCN21 (stereo not drawn) | 81% (active) |
| CCN(CC)CCC(=O)c1ccc(Oc2ccc(F)cc2)cc1 | 96% (active) |
| O=Nc1c(NO)ccc2nn(-c3ccccc3)nc12 | 97% (active) |
| CC(=O)SCCC[Si](C)(C)CCCSC(C)=O | 51% (inactive) |
| O=C(O)C1CCCCC1c1c2ccc(=O)c(O)c-2oc2c(O)c(O)ccc12 (stereo not drawn) | 80% (active) |
| Cc1ccc(NN(NC(=O)OC(C)C)C(=O)OC(C)C)cc1 | 21% (inactive) |
| O=C1c2ccccc2C(=O)c2cc(CBr)ccc21 | 93% (active) |
| Cc1c(C(Cc2ccccc2N(C)C(=O)/C=C\C(=O)O)c2c[nH]c3ccccc23)c2ccccc2n1C (stereo not drawn) | 42% (inactive) |
| CC(C)/C(Cl)=N\OC(=O)Nc1ccc(F)cc1 | 56% (inactive) |
| O=C1OC(=O)C2CCCC3CCCC1C32 (stereo not drawn) | 97% (active) |
| CCOC(=O)C(NC(=O)c1ccccc1)(N1CCN(c2cc3c(cc2F)c(=O)c(C(=O)O)cn3C2CC2)CC1)C(F)(F)F (stereo not drawn) | 6% (inactive) |
| COc1ccc(NC(=S)N/N=C(\c2ccccc2)c2ccccn2)cc1 | 95% (active) |
| C=CCC1=C(C)C(OC(=O)/C=C/c2ccccc2)CC1=O (stereo not drawn) | 31% (inactive) |
| NNc1c(F)c(F)cc(F)c1F | 6% (inactive) |
| COP(=O)(OC)/C(=C\C1=CN(C(c2ccccc2)(c2ccccc2)c2ccccc2)CN1)NC=O | 95% (active) |
| COC(=O)c1cc(-c2ccc(C)cc2)[nH]c(=O)c1C#N | -18% (inactive) |
